Compound activity (PubChem)
A selection: hits, their analogues and other compounds. The true share with any hit is near 7.4%.
ELG1 genotox: genotoxicity induction in ELG1-luciferase HEK293T cells; Potency, µM (titrated, usually from 46 µM), for the others: at the highest dose activity change, positive = activation, usual class: activators; actives 1.3% (n = 330,000); HEK293T ELG1-luciferase reporter, luminescence, 16 h; note: % of control where 0% means no effect; nearly all actives have a fitted effect of over 60% in size
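Step 1: seed 2,000 HEK293T ELG1-luciferase cells per well. Step 2: add compound or DMSO, incubate 16 hr at 37 °C. Step 3: ONE-Glo, 30 min at room temperature, read luminescence.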
SMN2 splice up: enhancers of SMN2 splice variant expression. actives 2.8% (n = 210,000). HEK293 SMN2-luciferase splicing reporter, luminescence, 30-36 h. Potency, µM (series often up to 46.1 µM), for inactives: at the top dose activity change, positive = activation, hits mostly activators; note: % of control where 0% means no effect; nearly all actives have a fitted effect of over 55% in size
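HEK293 cells carry an SMN2 […]–luciferase reporter in which exon 7 inclusion puts luciferase in frame. Cells were plated 10-12 h before compound addition, then incubated 30-36 h at 37C. ONE-Glo luminescence was read; sodium butyrate at 4.5 mM final served as control.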
p53 reactivation: mutant p53 re-activation in reporter cells | H1299 p53-A138V BP100-luciferase reporter, luminescence, 24 h | Potency, µM (highest dose often 92.2 µM), for the others: at the highest dose activity change, positive = activation, most hits filed as activators | actives 0.063% (n = 320,000) | AID 504706; note: % of control where 0% means no effect; nearly all actives have a fitted effect of over 45% in size
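p53-null H1299 cells stably carrying temperature-sensitive p53-A138V and a BP100-luciferase reporter were pinned with compounds (4-point, 1:5 series) and held 24 hrs at 37 deg C. Luminescence was read 10 min after detection reagent.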
Rab9 promoter act: Rab9 promoter activation; Huh7 Rab9 promoter-luciferase reporter, luminescence, 24 h; Potency, µM (top dose mostly 9.22 µM), without a hit: at the highest dose activation, negative = inhibition, actives largely listed as activators; actives 2.8% (n = 320,000); AID 485297; note: % of control where 0% means no effect; nearly all actives have a fitted effect of over 60% in size
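Cells were plated at 1500 per well in reduced-serum medium with 10% FBS and left 2 h. Compound in DMSO was then added for 24 h at 37 °C. Reporter signal was read by luminescence after 10 min with luciferase detection reagent.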
FLuc counter: counter-screen for miR-21 project: firefly luciferase inhibitors or activators; AID 588342; Potency, µM (top dose mostly 57.5 µM), for the others: at the top dose activity change, negative = inhibition, most hits filed as inhibitors; purified FLuc, Km substrates, luminescence inhibition; actives 6.9% (n = 360,000); P08659;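 note: plate controls were vehicle for no effect and reference inhibitor for full effect; nearly all actives have a fitted effect of over 55% in size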
Target sequence (P08659 whole entry, looked up): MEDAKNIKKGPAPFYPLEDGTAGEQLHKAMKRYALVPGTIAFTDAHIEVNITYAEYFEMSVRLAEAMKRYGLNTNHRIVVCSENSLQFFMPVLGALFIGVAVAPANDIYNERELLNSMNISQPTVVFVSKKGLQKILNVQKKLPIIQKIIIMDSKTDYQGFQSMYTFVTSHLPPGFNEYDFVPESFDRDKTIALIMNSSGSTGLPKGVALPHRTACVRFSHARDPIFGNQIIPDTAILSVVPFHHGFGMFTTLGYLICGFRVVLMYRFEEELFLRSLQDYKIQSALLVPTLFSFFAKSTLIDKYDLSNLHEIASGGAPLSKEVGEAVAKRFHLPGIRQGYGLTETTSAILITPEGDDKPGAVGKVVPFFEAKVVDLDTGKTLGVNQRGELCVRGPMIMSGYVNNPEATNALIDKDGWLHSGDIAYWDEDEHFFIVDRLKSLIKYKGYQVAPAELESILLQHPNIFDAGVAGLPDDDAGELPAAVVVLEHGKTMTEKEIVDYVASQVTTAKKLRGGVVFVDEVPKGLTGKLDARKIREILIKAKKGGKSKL
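Purified P. pyralis luciferase, 10 nM final, with Km-level 10 uM D-luciferin and 10 uM ATP in 50 mM Tris acetate pH 7.5, 10 mM Mg acetate, 0.01% Tween-20, 0.05% BSA; 6-point qHTS titration about 60 µM downward; luminescence read.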
NPC1 promoter act: activators of NPC1 promoter | Huh7 NPC1 promoter luciferase reporter, 24 h | Potency, µM (doses to about 9.22 µM), for inactives: at the top dose activation, actives largely listed as activators | actives 2.4% (n = 320,000); note: % of control where 0% means no effect; nearly all actives have a fitted effect of over 60% in size
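Readout is luciferase luminescence, reflecting NPC1 promoter activation in stably transfected Huh7 cells after 24 h compound exposure at 37 °C in reduced-serum medium with 10% FBS.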
* = called active by the depositor; ? = inconclusive; . = no result given; [ ] = dose if it differs, or a comment. Calls come from the whole dose curve; as a rule, active = well fitted curve in the direction sought with a large enough effect; inconclusive = small, poorly fitted or top-dose-only effect, or another doubt; inactive = no such curve, though single readings can be large; an effect the other way counts as inactive or inconclusive. Potency is the fitted concentration of half-maximal effect.

SMILES | ELG1 genotox | SMN2 splice up | p53 reactivation | Rab9 promoter act | FLuc counter | NPC1 promoter act
C=CCc1ccc(OCc2ccc(C(=O)O)o2)c(OC)c1 | ? | . | -2% | ? | 4.8µM* | ?
CCc1ccc2nc3n[nH]c(N)c3cc2c1 | 13µM* | ? | ? | 2.8µM* | 4.8µM* | ?
CCCC(C)NC(=O)c1ccc(F)cc1 (centres undefined) | 24% | 1% | ? | 11% | -13% | 13%
Cc1ccc(NS(=O)(=O)c2ccc3[nH]c4c(c3c2)CCCCC4)cc1 | . | . | . | . | -15% | .
COc1ccc(-c2nc(C)c(CCNC(=O)C(=O)Nc3ccccc3C#N)s2)cc1OC | . | . | . | . | 3% | .
CC(C)C[C@@H](CC(=O)N[C@@H](CCC(=O)O)CC(=O)O)NC(=O)[C@@H]1CNCC[C@H]1NC(=O)C[C@@H](NC(=O)C[C@H](Cc1c[nH]c2ccccc12)NC(=O)[C@@H]1CCCC[C@H]1N)C(C)C | . | 6% | . | . | . | .
COc1cc(-c2cc(C(=O)Nc3nc4ccccc4s3)c3ccccc3n2)cc(OC)c1OC | -6% | -20% | 3% | -2% | 15µM* | 12%
Cc1ccccc1C(=O)Nc1sc2c(c1C(=O)N1CCC(C)CC1)CCC(C)C2 (centres undefined) | . | 5% | . | . | 1% | .
O=C(N/N=C/c1ccco1)c1cc(C2CC2)nc2ccccc12 | 0% | -5% | 10% | 0% | -2% | -2%
Cc1cnc(NC(=O)CCc2ccccc2)s1 | ? | . | . | 9% | ? | -14%
O=C1/C(=C/c2ccc([N+](=O)[O-])cc2)Oc2cc(O)ccc21 | 0% | . | ? | -4% | 4.8µM* | 23%
COc1cccc(CN2CCN(C(=O)c3ccco3)CC2)c1 | -4% | . | . | 4% | 3% | -1%
CC(=O)N1C2(C=CC1(C)C(=O)NCc1ccccn1)CCCCC2 (centres undefined) | . | -6% | . | . | . | .
CC1CCN(Cc2nnnn2CCCC(=O)NCCN2CCOCC2)CC1 | 7% | . | 24% | -2% | 4% | 0%
O=C(c1ccc2c(c1)OCCO2)N(Cc1cccnc1)c1nc2c(Cl)cccc2s1 | . | . | . | . | -15% | .
COc1cc(/C=C2\SC(c3ccccc3)=NC2=O)cc(Cl)c1O | 0% | -11% | -4% | -17% | 11µM* | -7%
COc1cccc2cc(-c3nnc(-c4ccccc4)o3)c(=O)oc12 | ? | 11µM* | 7% | 0.5µM* | 0.21µM* | 0.5µM*
COc1cc2c(cc1NC(=O)c1ccc3c(c1)OCO3)oc1ccccc12 | 12µM* | 14µM* | 13% | 3.2µM* | 6.7µM* | ?
COc1cc(OC)c(NC(=O)CCc2nc(-c3ccc(C)cc3)no2)cc1Cl | 0% | 11% | ? | 11% | 21µM* | 7%
O=C(Cc1ccccc1)NCc1ccc2c(c1)OCO2 | 15µM* | 11% | ? | ? | 7.6µM* | 2.8µM*
O=C(COc1cccc(NC(=O)c2ccco2)c1)c1ccccc1 | 0% | -32% | ? | 10% | 17µM* | 7%
Nc1nc(N2CCN(C(=O)c3ccco3)CC2)nc2ccc(Br)cc12 | ? | 7.9µM* | 5% | 1.1µM* | 9.5µM* | 2µM*
COc1ccc(/C=C/C(=O)NC2CC3CCC2C3)cc1 (centres undefined) | ? | . | . | 19% | 17µM* | 12%
COc1ccccc1NC(=O)c1ccc(-c2ccc(Br)cc2)o1 | 20% | 3% | 9% | -11% | 8.5µM* | -19%
O=C(CCC(=O)c1cccs1)OCC(=O)c1ccccc1 | -2% | . | 16% | . | . | .
SMILES | ELG1 genotox | SMN2 splice up | p53 reactivation | Rab9 promoter act | FLuc counter | NPC1 promoter act
O=C(O)c1cc(C(=O)C(=O)c2cc(C(=O)O)c(O)c3ccccc23)c2ccccc2c1O | . | -2%[9.22 µM] | . | . | . | .
Cc1cccc(C)c1NC(=O)NC1(C(=O)NCC2CCCO2)CCCCC1 (centres undefined) | 2% | . | 12% | -3% | 2% | 0%
CCC1CCCCN1C(=O)CSc1nnc(-c2cccs2)o1 (centres undefined) | 6.5µM* | ? | ? | 3.2µM* | 17µM* | ?
CCc1nc2oc3ccc(C)cc3c(=O)c2cc1C(=O)OC | ? | . | 5% | 3.5µM* | 3µM* | 3.5µM*
O=C(/C=C/Nc1ccccc1F)c1ccc(Br)cc1 | 1µM* | 5µM* | . | 0.79µM* | 0.48µM* | 0.56µM*
COc1cccc(NC(=O)Nc2nc(-c3ccc(OC)c(OC)c3)cs2)c1 | -26% | . | -16% | -7% | ? | -15%
Clc1ccc(/C=N/Nc2nnc(Cl)c3ccccc23)cc1 | ? | 11µM* | ? | ? | ? | ?
COCCNC(=O)CSc1ccc(-c2nc3ccccc3[nH]2)cn1 | 1% | . | . | 5% | ? | -6%
COc1ccc(/C=N/NC(=O)c2ccc(-n3cnnn3)cc2)cc1 | -1% | . | -1% | -4% | 11µM* | 0%
CC1=CN2C(=N)/C(=C/c3ccc([N+](=O)[O-])o3)C(=O)N=C2S1 | -14% | -39% | -37% | -54% | 13µM* | -30%
Cc1ccn2cc(-c3cccc(NC(=O)C(C)C)c3)nc2c1 | ? | 14µM* | 2% | ? | 6µM* | 25%
Cc1cc(NCCCn2ccnc2)n2nc(C)c(-c3ccc(Cl)cc3)c2n1 | -1% | . | -9% | 0% | 15µM* | 5%
Cc1cccc(C)c1NC(=O)CN1C(=O)c2ccccc2Sc2ncccc21 | . | . | . | . | 0% | .
CN(C)c1nc(Nc2ccccc2)nc(N(C)C)n1 | -6% | -11% | 3% | 8% | -12% | 4%
Cc1cc(C)c2nc3sc(C(=O)N4CCOCC4)c(N)c3cc2c1 | 1.5µM* | . | 18% | ? | 0.21µM* | 2.2µM*
CN1CCN(c2ccc(NC(=O)c3ccccc3Br)cc2)CC1 | 15µM* | ? | ? | ? | ? | ?
CC(C)[C@H](NC(=O)OCc1ccccc1)C(=O)OCC(=O)N1CCN(c2ccccc2)CC1 | 0% | . | 7% | -7% | ? | 2%
CC(=O)N1CCc2c(sc3c2c(=O)n(-c2cccc(Cl)c2)c(=O)n3Cc2ccc(F)cc2Cl)C1 | . | . | . | . | 6% | .
Cc1c(C(=O)Nc2ccncc2)sc2nc(-c3ccccc3)cn12 | 0% | -75% | -4% | -7% | -8% | 0%
COc1cccc(C(=O)Nc2nnc(SCC(=O)NC3CCCC3)s2)c1 | ? | . | 26% | ? | 2.7µM* | ?
Cc1ccc2c(c1)-n1c(nc3cc(Cl)ccc3c1=O)C(Cc1ccccc1)NC2=O (centres undefined) | -7% | . | -6% | . | . | .
COc1ccc(C(=O)Nc2nnc(C(F)(F)F)s2)cc1 | ? | 5µM* | 37% | 2.5µM* | 5.4µM* | 1.8µM*
COCCNC(=O)[C@H](C)/C=C(\c1cccnc1)C(NC(=O)OCc1ccccc1)c1ccc(C(=O)OC)cc1 (some centres undefined) | . | -4% | . | . | . | .
COCCNS(=O)(=O)c1ccc(-c2ccc(S(=O)(=O)NCCOC)cc2)cc1 | ? | 20µM* | ? | 1µM* | 4.3µM* | ?
